About 83,000 compounds went through this panel and 20% of them were active in at least one assay; those are over-represented in the sample as a whole.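 Compound tested at a single concentration for 48 hours in 96-well plates; a percent growth value below 10 was scored as active.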 A number with no mark means an inactive call. The source made the active and inactive calls.

Growth data for eight compounds are collected here from PubChem BioAssay (NCI).

Some test systems named below: HCT-15 colon; HT29 colon; SNB-75 CNS; SNB-19 CNS; U251 CNS; PC-3 prostate; SK-MEL-5 melanoma; UACC-62 melanoma; LOX IMVI melanoma; SK-MEL-28 melanoma; SK-MEL-2 melanoma; EKVX NSCLC; SN12C renal; UO-31 renal; TK-10 renal; ACHN renal; CAKI-1 renal; A498 renal; CCRF-CEM leukemia; MOLT-4 leukemia.
Test in all cases: NCI-60 one-dose screen, 48 h (100 = growth as untreated, 0 = no growth, -100 = all killed)
Holding throughout (conditions): 10 µM unless noted

Turning to `Cn1ccc2c1CC1CN(Cc3ccco3)C(=O)C1C2C(=O)O` (stereo not given), the growth is 95.8% with HCT-15 colon; 101% in the experiment with HT29 colon; 74.3% in the experiment with SNB-75 CNS; 98% in the experiment with SNB-19 CNS; 97.3% with U251 CNS; 100% with PC-3 prostate. For the same compound, the growth in the experiment on SK-MEL-5 melanoma is 102%; in the experiment on UACC-62 melanoma it was 95.5%; in the experiment with LOX IMVI melanoma, 94.6%; in the experiment on SK-MEL-28 melanoma, 101%; with SK-MEL-2 melanoma, 99.2%; in the experiment with EKVX NSCLC, 91.1%. Besides, the growth in the experiment with SN12C renal is 97.2%; in the experiment on UO-31 renal it was 89.6%; in the experiment on TK-10 renal, 102%; in the experiment with ACHN renal, 105%; with CAKI-1 renal, 94.1%; in the experiment on A498 renal, 98.3%. Besides, the values for the growth in the experiment with CCRF-CEM leukemia and with MOLT-4 leukemia were 105% and 103%, respectively.

In the case of `Cc1ccc(C(=O)/C(=C\c2ccc([N+](=O)[O-])cc2)S(=O)Cc2ccc(Cl)cc2)cc1` (stereo not given), the growth was 10.8% in the experiment with HCT-15 colon; -51.1% (active) with HT29 colon; 75.5% in the experiment with SNB-75 CNS; 46.8% with SNB-19 CNS; 9.49% (active) in the experiment with U251 CNS; 6.38% (active) with PC-3 prostate. The growth in the experiment with SK-MEL-5 melanoma is 78.5%; in the experiment with UACC-62 melanoma it was 5.87% (active); in the experiment on LOX IMVI melanoma it was -26.5% (active); in the experiment on SK-MEL-28 melanoma, 46.6%; in the experiment on SK-MEL-2 melanoma, 72.7%; in the experiment with EKVX NSCLC it was 82.4%. Also, the growth in the experiment with SN12C renal was -15.6% (active); in the experiment with UO-31 renal, 3.42% (active); with TK-10 renal, 50.3%; in the experiment with ACHN renal it was 12.7%; in the experiment with CAKI-1 renal, 59.7%; in the experiment with A498 renal, 77.6%. Moreover, the growth was 4.88% (active) with CCRF-CEM leukemia and 7.82% (active) in the experiment with MOLT-4 leukemia.

In the case of `CC(C)N1C(=O)S/C(=C2/SC(=O)N(C(C)C)C2=O)C1=O`, the growth is 95.9% with HCT-15 colon; 102% with HT29 colon; 64.8% in the experiment with SNB-75 CNS; 93.3% in the experiment with SNB-19 CNS; 96.3% with U251 CNS; 98.2% with PC-3 prostate. Moreover, the growth with SK-MEL-5 melanoma was 93.9%; in the experiment on UACC-62 melanoma, 91.6%; with LOX IMVI melanoma it was 91.9%; in the experiment with SK-MEL-28 melanoma it was 105%; in the experiment on SK-MEL-2 melanoma, 98.7%; with EKVX NSCLC, 85.5%. In addition, the growth with SN12C renal is 94.8%; in the experiment on UO-31 renal, 87.7%; with TK-10 renal, 89.9%; in the experiment on ACHN renal, 102%; in the experiment on CAKI-1 renal it was 98.8%; in the experiment with A498 renal, 89.5%. The growth in the experiment on CCRF-CEM leukemia is 38.9%; in the experiment on MOLT-4 leukemia it was 99.4%.

Regarding `COc1ccc(Cc2cnc(NC(=O)c3ccc4c(c3)OCCO4)s2)cc1`, the growth in the experiment on HCT-15 colon is 7.26% (active); in the experiment with HT29 colon it was 2.59% (active); in the experiment with SNB-75 CNS, 17.9%; in the experiment with SNB-19 CNS, 37.7%; with U251 CNS, 12.3%; with PC-3 prostate, 23.4%. Further, the growth in the experiment on SK-MEL-5 melanoma was -39.3% (active); in the experiment on UACC-62 melanoma it was 48.1%; with LOX IMVI melanoma it was 29.3%; with SK-MEL-28 melanoma, 68.6%; in the experiment with SK-MEL-2 melanoma, 39.3%; in the experiment on EKVX NSCLC, 37.7%. In addition, the growth was 30.7% in the experiment on SN12C renal; 54.8% in the experiment with UO-31 renal; 41% with TK-10 renal; 27.9% with ACHN renal; 27.8% in the experiment with CAKI-1 renal; -6.31% (active) in the experiment with A498 renal. The growth in the experiment with CCRF-CEM leukemia is 13.5%; with MOLT-4 leukemia, 11.6%.

As to `O=C1/C=C/[C@@H](O)[C@@H]2C[C@@H](O)C[C@H]2/C=C/CCC[C@H](CCc2cccc3ccccc23)O1`, the growth was 7.46% (active) with HCT-15 colon; 3.87% (active) with HT29 colon; 33% in the experiment on SNB-75 CNS; 30.1% in the experiment on SNB-19 CNS; 23.8% in the experiment with U251 CNS; 20.6% in the experiment on PC-3 prostate. In addition, the growth was -95.9% (active) in the experiment with SK-MEL-5 melanoma; 11.9% with UACC-62 melanoma; -55.9% (active) in the experiment with LOX IMVI melanoma; 2.17% (active) in the experiment on SK-MEL-28 melanoma; -9.52% (active) in the experiment on SK-MEL-2 melanoma; 13.3% with EKVX NSCLC. In addition, the growth with SN12C renal was 5.88% (active); in the experiment on UO-31 renal it was 4.61% (active); with TK-10 renal it was -0.338% (active); in the experiment with ACHN renal it was 6.35% (active); in the experiment on CAKI-1 renal it was -17.9% (active); with A498 renal, -35.6% (active). Besides, the growth in the experiment on CCRF-CEM leukemia was 7.69% (active); in the experiment on MOLT-4 leukemia, -36.2% (active).

Take `COc1ccc(/C=C/c2nc(Nc3ccc(S(=O)(=O)Nc4nc(C)cc(C)n4)cc3)c3ccccc3n2)cc1`: the growth was 50.5% with HCT-15 colon; 62.2% with HT29 colon; 85.7% in the experiment on SNB-75 CNS; 75.6% in the experiment on SNB-19 CNS; 69.7% in the experiment on U251 CNS; 77.5% in the experiment with PC-3 prostate. The growth in the experiment on SK-MEL-5 melanoma is 61.1%; in the experiment with UACC-62 melanoma it was 20.8%; in the experiment on LOX IMVI melanoma it was 26.3%; in the experiment on SK-MEL-28 melanoma, 87.4%; in the experiment with SK-MEL-2 melanoma, 75.2%; in the experiment with EKVX NSCLC, 72%. The growth in the experiment on SN12C renal is 76.8%; with UO-31 renal, 51.8%; in the experiment with TK-10 renal, 71.1%; in the experiment on ACHN renal, 57.7%; in the experiment on CAKI-1 renal, 53.1%; in the experiment on A498 renal, 7.8% (active). Also, the growth was 61.5% in the experiment with CCRF-CEM leukemia and 65.7% in the experiment on MOLT-4 leukemia.

Take `O=C1Nc2cc(Cl)ccc2/C1=C\c1c(-c2ccc(F)cc2)nc2ccccn12`: the growth is 12.5% in the experiment with HCT-15 colon; 4.36% (active) in the experiment on HT29 colon; -16.9% (active) with SNB-75 CNS; 22.2% with SNB-19 CNS; 22.9% with U251 CNS; 12.8% in the experiment on PC-3 prostate. Also, the growth with SK-MEL-5 melanoma is -10.9% (active); in the experiment with UACC-62 melanoma, 10.6%; in the experiment with LOX IMVI melanoma, 11.1%; with SK-MEL-28 melanoma, 28.2%; with SK-MEL-2 melanoma, 23.7%; with EKVX NSCLC, 34.5%. Further, the growth with SN12C renal is 19.1%; in the experiment with UO-31 renal, 28.7%; with TK-10 renal, 72.7%; with ACHN renal it was 41%; in the experiment on CAKI-1 renal, 21.5%; with A498 renal it was -17% (active). The growth with CCRF-CEM leukemia was 7.67% (active); in the experiment on MOLT-4 leukemia, -4.44% (active).

In the case of `COc1ccc(C(=O)C2C(C#N)C(C#N)C3c4ccccc4C=CN23)cc1` (stereo not given), the growth with HCT-15 colon is 94.5%; with HT29 colon it was 84.4%; with SNB-75 CNS, 74.8%; with SNB-19 CNS it was 85.4%; with U251 CNS, 93.6%; with PC-3 prostate, 84.7%. Moreover, the growth in the experiment on SK-MEL-5 melanoma was 84.2%; with UACC-62 melanoma, 63%; with LOX IMVI melanoma, 87.8%; in the experiment with SK-MEL-28 melanoma it was 98.9%; with SK-MEL-2 melanoma it was 88.5%; with EKVX NSCLC, 84.2%. Besides, the growth was 80.9% with SN12C renal; 60.7% with UO-31 renal; 131% in the experiment on TK-10 renal; 91.3% in the experiment on ACHN renal; 72.4% in the experiment with CAKI-1 renal; 80.9% in the experiment with A498 renal. For the same compound, the values for the growth in the experiment on CCRF-CEM leukemia and in the experiment on MOLT-4 leukemia were 82.5% and 95.6%, respectively.
